Key:
Experiment in all cases: PBM binding z-score (relative to random genomic background probes); higher = stronger binding; sequences stand for … in GC…GCGATTGACAGCGTAGAATGAAGG
[1] = system: FXR:RXRa (NR concentration 270 nM, RXRa partner concentration 90 nM)
In short: (§1)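 Binding z-scores take random background probes as their reference. They come from custom Agilent 4×180K protein-binding microarrays incubated 1 h with ligand-free nuclear receptor dimers, with antibodies against each partner (one per run) detecting binding. Scanned fluorescence was regression-normalized.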

[2] = system: LXRa:RXRa (NR concentration 270 nM, RXRa partner concentration 90 nM)
In short: as §1

[3] = system: LXRa homodimer (NR concentration 270 nM)
In short: as §1

[4] = system: LXRb:RXRa (NR concentration 270 nM, RXRa partner concentration 90 nM)
In short: as §1

[5] = system: LXRb homodimer (NR concentration 270 nM)
In short: as §1

[6] = system: PPARa:RXRa (NR concentration 270 nM, RXRa partner concentration 90 nM)
In short: as §1

[7] = system: PPARg:RXRa (NR concentration 180 nM, RXRa partner concentration 90 nM)
In short: as §1

[8] = system: PPARg:RXRa 270nM:90nM, anti-RXR (NR concentration 270 nM, RXRa partner concentration 90 nM)
In short: as §1

[9] = system: PPARg:RXRa 30nM:10nM, anti-RXR (NR concentration 30 nM, RXRa partner concentration 10 nM)
In short: as §1

[10] = system: PPARg:RXRa 90nM:30nM, anti-RXR (NR concentration 90 nM, RXRa partner concentration 30 nM)
In short: as §1

[11] = system: PPARg:RXRa DBDmut IVT, anti-RXR (DBD mutation: RXRa K156A/R161A, NR concentration 270 nM, RXRa partner concentration 90 nM)
In short: as §1

[12] = system: PPARg:RXRa IVT, anti-PPARg (NR concentration 270 nM, RXRa partner concentration 90 nM)
In short: as §1

[13] = system: PPARg DBDmut:RXRa IVT, anti-PPARg (DBD mutation: PPARg1 K132A/R137A, NR concentration 270 nM, RXRa partner concentration 90 nM)
In short: as §1

[14] = system: PPARg DBDmut IVT, anti-PPARg (DBD mutation: PPARg1 K132A/R137A, NR concentration 270 nM)
In short: as §1

[15] = system: PPARg homodimer (NR concentration 180 nM)
In short: as §1

[16] = system: PXR:RXRa (NR concentration 270 nM, RXRa partner concentration 90 nM)
In short: as §1

[17] = system: PXR homodimer (NR concentration 270 nM)
In short: as §1

[18] = system: RARa:RXR (NR concentration 270 nM, RXRa partner concentration 90 nM)
In short: as §1

[19] = system: RARa homodimer (NR concentration 270 nM)
In short: as §1

[20] = system: RARb:RXRa (NR concentration 270 nM, RXRa partner concentration 90 nM)
In short: as §1

Sequence	PBM binding z-score [1]	PBM binding z-score [2]	PBM binding z-score [3]	PBM binding z-score [4]	PBM binding z-score [5]	PBM binding z-score [6]	PBM binding z-score [7]	PBM binding z-score [8]	PBM binding z-score [9]	PBM binding z-score [10]	PBM binding z-score [11]	PBM binding z-score [12]	PBM binding z-score [13]	PBM binding z-score [14]	PBM binding z-score [15]	PBM binding z-score [16]	PBM binding z-score [17]	PBM binding z-score [18]	PBM binding z-score [19]	PBM binding z-score [20]
ACTATTAGTTGAGACGAGCGCAACCGATAGGTTG	-0.41	-0.534	-0.214	-0.638	-0.159	-0.642	0.477	-0.52	-0.422	-0.414	-0.504	-0.34	0.343	0.844	-0.155	-0.542	0.00515	-0.474	-0.207	-0.278
GCTTACGGTTCAAAGGTTATAGCATGAATAGAAT	4.43	4.34	0.505	4.04	-0.0859	5.44	4.71	5.6	2.92	5.08	-0.685	0.999	0.711	0.999	0.99	4.71	0.601	6.22	0.458	2.33
TCGAGTAGGTTAGTCGGGGCATTCAGCCAACATA	-0.132	-0.201	-0.628	0.294	-0.855	0.44	-0.224	0.553	0.435	0.377	2.04	1.69	-0.526	-0.18	-0.242	-0.0448	-0.488	0.00411	-0.698	0.351
AGAACGAGGGCAATGAGTCGATAGCACGGGTGGC	0.187	-0.15	-0.625	-0.448	-0.595	1.03	1.41	0.849	0.0259	0.789	3.4	2.38	-0.0536	-0.236	-0.174	0.0741	0.415	-0.0854	-0.378	1.9
TCATCTAGGTAAATGCTAGGTGAAAGTCCGATCT	0.554	0.411	0.0508	0.263	-0.0728	1.17	0.51	2.29	3.44	2.92	3.81	3.11	1.09	0.995	0.213	0.375	-0.263	0.578	-0.0135	0.219
GCTATTTGTTGAAAGGGCAACCGAATGATTCTCG	0.484	0.768	0.386	0.834	0.261	1.37	0.764	1.88	0.957	1.46	0.563	0.804	0.209	0.611	1.53	0.686	0.462	1.01	1.45	1.98
TACCCTAGGTCAGATCGGGCCAGTATACGCTATA	2.3	4.7	5.49	2.57	2.46	1.98	1.12	1.34	0.45	1.33	0.709	2.17	0.146	-0.236	0.849	1.37	-0.0848	1.8	0.123	3.19
ATATGTAGGTTAGCTGGGGTCATTCGGACTAGGC	4.85	5.8	3.75	4.73	1.58	5.11	5.79	5.43	3	4.4	6.85	6.3	3.21	1.98	4.23	6.74	5.39	6.34	1.19	3.05
GGAACGATGGCAAGTTGATAGCAGAGTTTGATGG	-0.624	-0.756	-0.63	-0.971	-1.01	-0.654	0.339	-0.873	-0.448	-0.709	0.0538	-0.751	-1.07	-0.527	-1.16	-0.323	-0.221	-0.504	-0.494	-0.496
GGAGCGAGGGCAAAGTTGATAGCATCTGTCGACG	0.977	0.574	-0.435	0.182	-0.792	2.54	3.16	4.11	2.37	3.6	0.739	1.35	-0.304	-0.838	-0.183	0.839	-0.0464	1.21	-0.259	2.14
ACTAGCGGGCCAAGGGTCACTCAAGATTAGTCCG	1.99	2.61	0.192	2.86	-0.58	4.26	7.39	7.39	6.2	8.29	0.353	3.65	-0.682	-0.893	0.892	3.21	-0.327	4.1	0.108	3.38
GCTGCTTGGTCAACTGATGGTCAGCTAAAGCTCG	-0.663	-0.552	-0.675	-0.752	-0.593	-0.414	-0.68	-0.367	-1.15	-0.725	0.408	0.0173	-0.74	-1.06	-0.674	-0.491	-0.859	-0.138	-0.784	1.24
CCAGACAGGTGAGGAGGTAACTCAGCCTCGATTA	-0.0226	0.276	0.253	0.35	-0.29	0.831	0.403	0.546	-0.128	0.0478	0.968	0.86	-0.637	-0.654	0.632	0.016	0.482	0.341	0.613	0.524
CCTAGCAGGCAAATCTGGGTCACTCAAGGCTTGA	0.679	1.35	-0.33	0.851	-0.654	3.07	2.26	2.58	0.128	1.8	4.27	5.25	-0.619	-1.06	0.358	0.746	-0.354	0.989	-0.416	1.16

Reference: the supplement of paper PMC6555819
